# Source: PubChem BioAssay (National Center for Advancing Translational Sciences (NCATS))
# Tb PFK block: qHTS Assay to Find Inhibitors of T. brucei phosphofructokinase; ATP-dependent 6-phosphofructokinase (Trypanosoma brucei brucei), O15648; actives 0.17% (n = 330,000); T. brucei PFK, ADP-Glo luminescence; AID 485367, 2010; Potency, µM (titrated, usually from 57.5 µM), for inactives: at the highest dose activity, negative = inhibition, actives largely listed as inhibitors;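 also: potency is read from the fitted curve at half-maximal effect; 0% = uninhibited 1x PFK enzyme wells and -100% = no-enzyme wells; nearly all actives have a fitted effect of over 60% in size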
#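 Luminescent ADP detection (ADP-Glo, two-step: ATP depletion then ADP-to-ATP conversion for luciferase) reported PFK activity after 45 min room-temperature reaction of 1.25 nM enzyme with 0.5 mM F6P and 0.1 mM ATP at pH 8.0.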
# RXFP1 agonist: qHTS Assay for Agonists of the Relaxin Receptor RXFP1; Relaxin receptor 1 (Homo sapiens), Q9HBX9; Potency, µM (series often up to 57.5 µM), for inactives: top-dose activation, hits mostly activators; HEK293T-RXFP1 cAMP TR-FRET, 30 min; response scale: percent of porcine relaxin response, buffer zero; AID 2676, 2010; actives 0.3% (n = 370,000); also: potency is read from the fitted curve at half-maximal effect; % is scaled to controls: 0 for no effect and ±100 for the full control effect; nearly all actives have a fitted effect of over 60% in size
# Target sequence (Q9HBX9 whole entry, looked up): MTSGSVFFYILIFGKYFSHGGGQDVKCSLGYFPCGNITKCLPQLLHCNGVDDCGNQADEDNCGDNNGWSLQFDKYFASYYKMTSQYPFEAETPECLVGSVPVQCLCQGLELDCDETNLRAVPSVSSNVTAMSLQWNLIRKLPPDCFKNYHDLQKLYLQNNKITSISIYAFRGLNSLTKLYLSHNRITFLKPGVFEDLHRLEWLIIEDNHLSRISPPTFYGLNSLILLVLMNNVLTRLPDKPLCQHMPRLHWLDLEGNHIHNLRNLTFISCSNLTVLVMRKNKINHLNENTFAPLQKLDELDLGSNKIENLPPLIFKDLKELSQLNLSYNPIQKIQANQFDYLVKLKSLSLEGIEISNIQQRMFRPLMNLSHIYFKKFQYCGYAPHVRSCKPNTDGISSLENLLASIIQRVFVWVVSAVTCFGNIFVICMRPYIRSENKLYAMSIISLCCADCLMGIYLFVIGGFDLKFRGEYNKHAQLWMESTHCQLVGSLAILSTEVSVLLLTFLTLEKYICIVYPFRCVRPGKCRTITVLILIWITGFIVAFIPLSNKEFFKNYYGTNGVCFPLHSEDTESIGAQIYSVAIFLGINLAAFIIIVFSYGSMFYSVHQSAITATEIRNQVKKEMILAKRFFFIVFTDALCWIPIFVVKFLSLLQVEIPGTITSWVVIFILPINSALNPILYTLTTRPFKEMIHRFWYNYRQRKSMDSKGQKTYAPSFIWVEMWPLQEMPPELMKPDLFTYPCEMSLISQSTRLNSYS
#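 HEK293 cells stably expressing RXFP1, treated 30 min at 37C with compounds plus PDE4 inhibitor Ro 20174; cAMP measured by HTRF TR-FRET. Normalized to buffer and 29 nM porcine relaxin; EC50 by Hill fit.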
# gsp antagonist: qHTS for Antagonists of gsp, the Etiologic Mutation Responsible for Fibrous Dysplasia/McCune-Albright Syndrome: qHTS; gsp-mutant cells, cAMP HTRF, 30 min; Potency, µM (titrated, usually from 76.9 µM), without a hit: at the top dose activity change, negative = inhibition, hits mostly inhibitors; actives 0.4% (n = 340,000); calls by dose curve; cell line not stated here;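 also: intracellular cAMP measured with PDE inhibitor Ro 20-1724 present during compound exposure; potency is read from the fitted curve at half-maximal effect; % is scaled to controls: 0 for no effect and ±100 for the full control effect; nearly all actives have a fitted effect of over 65% in size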
#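 Cells in G418 medium, seeded 16-24 h, 37C; buffer exchange to DPBS + 1 mM CaCl2, 0.5 mM MgCl2, 0.05% BSA; cpds in DMSO + […] (300 uM stock), 30 min 37C; HTRF cAMP detection.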
# gsp agonist: qHTS for Agonist of gsp, the Etiologic Mutation Responsible for Fibrous Dysplasia/McCune-Albright Syndrome: qHTS; gsp mutant cells, cAMP HTRF, 30 min; Potency, µM (top dose mostly 76.9 µM), for the others: at the highest dose activation (cAMP increase), actives largely listed as activators; actives 0.13% (n = 340,000); AID 624287, 2012; active = well fitted activation curve with a large enough effect; inconclusive = small, poorly fitted or top-dose-only effect, or another doubt; inactive = no such curve, though single readings can be large or run the other way; cell line not stated here;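 also: phosphodiesterase inhibitor Ro 20-1724 added with compounds to block cAMP breakdown; potency is read from the fitted curve at half-maximal effect; nearly all actives have a fitted effect of over 60% in size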
#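 Cells stably selected in G418 were plated at 2000/well, grown 16-24 hr, then given compounds in DMSO with the PDE inhibitor […] (300 uM solution added) for 30 min at 37C; cAMP was read by HTRF.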
# p53 reactivator: qHTS assay for re-activators of p53 using a Luc reporter | H1299 p53-A138V BP100-luciferase reporter, luminescence, 24 h | Potency, µM (titrated, usually from 92.2 µM), without a hit: at the highest dose activity change, positive = activation, hits mostly activators | actives 0.063% (n = 320,000) | AID 504706, 2011; also: potency is read from the fitted curve at half-maximal effect; % of control where 0% means no effect; nearly all actives have a fitted effect of over 45% in size
#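 H1299 (p53-null), stable ts p53-A138V + BP100-Luc; 1000 cells/well, Opti-MEM/10% FBS; cpd 4 pt, 1:5; 24 h, 37 deg C, 5% CO2; detection reagent 10 min RT; luminescence.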
# RXFP1 antagonist: qHTS Assay for Antagonists of the Relaxin Receptor RXFP1. Relaxin receptor 1 (Homo sapiens), Q9HBX9. HEK293-RXFP1, relaxin-stimulated cAMP HTRF, 30 min; hits give low values. activity change, negative = inhibition, % at 57.5 µM. actives 0.59% (n = 350,000). AID 1259400, 2018;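 active = activity change of -60% or lower, but not beyond a set lower limit; inconclusive = change between -60% and -40%, or beyond the set limit; inactive = change above -40%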; also: % is scaled to controls: 0 for no effect and ±100 for the full control effect
# * = called active by the depositor; ? = inconclusive; nt = not tested or not shown; [ ] = remark or other dose. Most compounds without a hit are left out; they make up all but 1.1% or so of the library. Unless noted, calls follow the shape of the dose curve; as a rule, active = well fitted curve in the direction sought with a large enough effect; inconclusive = small, poorly fitted or top-dose-only effect, or another doubt; inactive = no such curve, though single readings can be large; an effect the other way counts as inactive or inconclusive.
SMILES,Tb PFK block,RXFP1 agonist,gsp antagonist,gsp agonist,p53 reactivator,RXFP1 antagonist
N/C(=N\OC(=O)c1ccc2ccccc2c1)c1ccccc1Cl,0%,-2%,9%,3%,20µM*,-3
Cc1ccc(-c2c(C)sc(NC(=O)C3C4CCC(O4)C3C(=O)O)c2C(=O)OC(C)C)cc1 (stereo unspecified),-1%,6%,-11%,26%,1%,-12
CCC(C)NC(=O)Cn1cnc2sc(C)c(S(=O)(=O)N3CCN(c4ncccn4)CC3)c2c1=O (stereo unspecified),-3%,6%,-5%,22%,-5%,8
CCOc1ccc2nc(N3C(=O)/C(=C/c4ccccc4)NC3=S)sc2c1,1%,0%,-13%,-10%,13µM*,-10
CCn1c(=O)cc(SCC(=O)N2CCCCC2)c2ccccc21,0%,8%,-24%,?,-16%,63
CCOc1ccccc1Nc1cc(-c2ccccc2)nc(C)n1,nt,1%,nt,nt,nt,-2
O=C(/C=C/c1ccccc1Cl)c1cccnc1,6%,2%,2%,0%,-9%,-72*
CCN(CC)S(=O)(=O)c1ccc2oc(SCC(=O)NCc3ccccc3)nc2c1,2%,2%,-23%,1%,4%,3
Cc1cc(C)cc(N(CC(=O)NCc2ccco2)C(=O)c2snc(C(N)=O)c2N)c1,0%,-1%,-12%,-63%,-6%,-60*
CC(=O)N1N=C(c2ccc(C)o2)CC1c1cccc(F)c1 (stereo unspecified),-5%,-1%,-4%,?,0%,-61*
COc1ccc(C(=O)NCC(=O)Nc2ccc(F)cc2)cc1OC,-3%,-1%,6%,13%,1%,5
COc1cc2ccccc2cc1C(=O)Nc1ccc(Cc2ccncc2)cc1,-2%,1%,35µM*,-4%,7%,-15
CCn1c(CCC(=O)Nc2ccccc2F)nnc1SCC(=O)Nc1ccc(OC)cc1,0%,-3%,-10%,-7%[15.4 µM],-7%,-15
Cc1ccc(C)c(CSc2cn(CC(=O)N3CCCCCC3)c3ccccc23)c1,nt,-2%,nt,nt,nt,-5
O=C(O)c1cc(-c2ccc3c(c2)OCO3)nc2ccc(Br)cc12,1%,16µM*,26%,10µM*,-6%,25
O=S(=O)(NCCC1=CCCCC1)c1ccccc1Br,8%,0%,-6%,9%,-1%,-3
CCN1C(=O)C2(C(C(=O)c3cc4ccccc4o3)=C(O)C(=O)N2CCCN2CCOCC2)c2ccccc21 (stereo unspecified),2%,16µM*,20%,106%[15.4 µM],0%,48
COc1cc(NC(=O)COC(=O)/C=C/c2ccccc2Cl)cc(OC)c1,4%,0%,-12%,8%,1%,9
O=C(O)CSCC(=O)N1CCN(c2ccnc3cc(Cl)ccc23)CC1,-1%,2%,13%,-57%,5%,-13
CCOC(=O)c1c(C)[nH]c(C(=O)NNC(=O)c2ccc(Br)cc2)c1C,-14%,2%,-1%,1%,?,7
CCN(C(=O)Cn1cnc2onc(-c3ccc(F)cc3)c2c1=O)c1ccc(OC)cc1,nt,0%,nt,nt,nt,nt
CCOc1cc(/C=N/NC(=O)c2ccccc2OCc2ccc(F)cc2)ccc1O,1%,-3%,35µM*,?,3%,5
CCN(CC)CC(=O)N1c2ccccc2Sc2ccccc21,-1%,-2%,19%,-2%,-9%,1
CN1CCC(NCCC(c2ccc(F)cc2)c2ccc(Cl)cc2)CC1 (stereo unspecified),-4%,0%,11%,-2%[15.4 µM],-20%,-86*
COc1ccc2c(c1OC)C(=O)N1c3ccccc3C(=O)N(c3ccccc3)C21 (stereo unspecified),-2%,1%,-27%,-31%,-15%,0
SMILES,Tb PFK block,RXFP1 agonist,gsp antagonist,gsp agonist,p53 reactivator,RXFP1 antagonist
CCOc1ccc(NC(=O)CN(C)C(=O)c2nc3nc(C)cc(C)n3n2)cc1OCC,3%,-1%,-9%,?,7%,5
COc1cc(N2C(=O)C=CC2=O)ccc1N1C(=O)C=CC1=O,nt,nt,50µM*,0%,nt,?
CCCCN1C(=O)C2C(c3ccc(OC)cc3O)NC(CC(C)C)(C(=O)O)C2C1=O (stereo unspecified),-3%,0%,8.9µM*,-8%,7%,nt
CCOC(=O)c1cnc(-n2nc(C)cc2C)nc1Nc1ccc(O)cc1,4%,0%,11µM*,2%,0%,6
Cc1ccc2c(c1)C(=O)C(=O)N2Cc1ccccc1,2%,nt,12%,-3%,13%,nt
COc1ccccc1C(=O)Nc1ccc(C(=O)Nc2ccccc2C(=O)O)cc1,-1%,2%,35µM*,?,-7%,-18
COc1ccc(CNC(=O)c2ccc3c(=O)n(CCCN4CCCC4=O)c(=S)[nH]c3c2)cc1,1%,6%,-8%,16%[15.4 µM],-4%,-116*
C/C(=N\NC(=O)c1ccccc1[N+](=O)[O-])c1ccc(Br)s1,-2%,1%,2%,-6%[15.4 µM],15%,-66*
O=C(NC(=S)Nc1ccc2oc(-c3ccncc3)nc2c1)c1ccccc1F,-26%,-2%,32µM*,0%,-1%,6
S=C1Nc2ccccc2Sc2ccc(Cl)cc21,-6%,1%,11%,-5%,-3%,?
